# Data from the supplement of paper PMC9694430.
# Legend:
# Assay in all cases: thermal shift delta Tm vs DMSO control; higher = stronger stabilization (binding)
# Details in all cases: 12.5 µM; protein concentration 2 µM
# [1] = test system: LOC_OS01G01410-cb001
# Summary of the method: (§1)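 Heating from 25°C to 95°C at 0.05°C/s, fluorescence was recorded for 19.5 μl wells of 2 μM E. coli-expressed, purified rice kinase domain in 100 mM potassium phosphate pH 7.5, 150 mM NaCl, 10% glycerol and 5 × SYPRO Orange with compound in DMSO. Boltzmann fits gave melting temperatures for this differential scanning fluorimetry assay. The shift reported is the mean of three replicates against the DMSO-only protein.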
# [2] = test system: LOC_OS01G02750-cb003
# Summary of the method: as §1
# [3] = test system: LOC_OS01G10900-cb004
# Summary of the method: as §1
# [4] = test system: LOC_OS01G13800-cb001
# Summary of the method: as §1
# [5] = test system: LOC_OS01G14860-cb001
# Summary of the method: as §1
# [6] = test system: LOC_OS01G21960-cb002
# Summary of the method: as §1
# [7] = test system: LOC_OS01G39600-cb002
# Summary of the method: as §1
# [8] = test system: LOC_OS01G48390-cb002
# Summary of the method: as §1
# [9] = test system: LOC_OS01G51400-cb002
# Summary of the method: as §1
# [10] = test system: T1, LOC_OS01G52050-cb004
# T1 sequence (whole entry): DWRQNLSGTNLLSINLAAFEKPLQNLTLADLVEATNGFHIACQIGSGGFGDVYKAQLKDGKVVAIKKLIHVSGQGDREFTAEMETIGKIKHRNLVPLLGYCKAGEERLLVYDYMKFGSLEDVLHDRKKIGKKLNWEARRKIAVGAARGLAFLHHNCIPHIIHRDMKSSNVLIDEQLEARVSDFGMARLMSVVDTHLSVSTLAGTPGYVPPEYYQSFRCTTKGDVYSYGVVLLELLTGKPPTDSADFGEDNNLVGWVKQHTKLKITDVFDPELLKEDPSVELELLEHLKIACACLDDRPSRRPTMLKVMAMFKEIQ
# Summary of the method: as §1
# 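Note: purified Escherichia coli-expressed rice kinase domain construct.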
Compound,thermal shift delta Tm [1],thermal shift delta Tm [2],thermal shift delta Tm [3],thermal shift delta Tm [4],thermal shift delta Tm [5],thermal shift delta Tm [6],thermal shift delta Tm [7],thermal shift delta Tm [8],thermal shift delta Tm [9],thermal shift delta Tm [10]
CCCS(=O)(=O)Nc1ccc(F)c(C(=O)c2c[nH]c3ncc(Cl)cc23)c1F,2.48 °C,2.88 °C,1.45 °C,-0.05 °C,0.85 °C,0.52 °C,2.73 °C,3.29 °C,0.32 °C,1.3 °C
Cc1csc(-c2nnc(Nc3ccc(Oc4ncccc4-c4ccnc(N)n4)cc3)c3ccccc23)c1,1.65 °C,0.49 °C,0.46 °C,0.28 °C,0.97 °C,1.99 °C,1.72 °C,1.04 °C,0.22 °C,1.54 °C
C=CC(=O)Nc1cccc(C)c1Nc1ncc2cc(-c3c(Cl)c(OC)cc(OC)c3Cl)ccc2n1,0.73 °C,1.61 °C,1.22 °C,0.52 °C,0.39 °C,0.77 °C,0.15 °C,0.36 °C,0.29 °C,0.2 °C
Cc1cc(C(C)Nc2ccccc2)c2nc(N3CCOCC3)cc(=O)n2c1 (stereo not given),1.33 °C,-0.12 °C,0.5 °C,0.23 °C,1.25 °C,0.01 °C,0.8 °C,1.36 °C,0.16 °C,0.56 °C
CC(C)(O)CC(=O)NCCn1ccc2ncnc(Nc3ccc(Oc4cccc(C(F)(F)F)c4)c(Cl)c3)c21,1.78 °C,3.42 °C,1.92 °C,0.44 °C,1.32 °C,1.64 °C,3.99 °C,2.26 °C,1.72 °C,4.47 °C
CC[C@@H]1C(=O)N(C)c2cnc(Nc3ccc(C(=O)NC4CCN(C)CC4)cc3OC)nc2N1C1CCCC1,1.63 °C,-0.86 °C,-0.01 °C,-0.37 °C,-0.16 °C,0.05 °C,0.36 °C,-0.02 °C,-0.01 °C,0.06 °C
"O=c1cc(-c2ccccc2)oc2c(O)c(O)ccc12 [7,8-Dihydroxyflavone]",2.01 °C,2.3 °C,0.12 °C,2.97 °C,3.88 °C,3.56 °C,0.49 °C,1.55 °C,0.69 °C,1.44 °C
CCOc1cc2ncc(C#N)c(Nc3ccc(OCc4ccccn4)c(Cl)c3)c2cc1NC(=O)/C=C/CN(C)C [Neratinib (HKI-272)],1.9 °C,1.42 °C,1 °C,0.47 °C,6.67 °C,0.71 °C,5.12 °C,0.77 °C,0.27 °C,2.11 °C
C[C@H]1[C@H](C)CC[C@]2(C(=O)O)CC[C@]3(C)C(=CC[C@@H]4[C@@]5(C)C[C@@H](O)[C@H](O)[C@@](C)(CO)[C@@H]5CC[C@]43C)[C@H]12 [Asiatic Acid],0.45 °C,-0.18 °C,0.15 °C,1.17 °C,0.23 °C,0.75 °C,0.1 °C,0.45 °C,0.17 °C,0.2 °C
CN1CC(O)C2=C/C(=N/NC(N)=O)C(=O)C=C21 (stereo not given) [Carbazochrome],0.3 °C,0.81 °C,-0.04 °C,-0.31 °C,0.31 °C,0.23 °C,0.14 °C,-0.01 °C,0.5 °C,-1.17 °C
O=C(/C=C/c1ccc2ccccc2n1)c1ccncc1,0.4 °C,-1.2 °C,1.49 °C,0.45 °C,1.08 °C,2.15 °C,-0.61 °C,0.91 °C,0.46 °C,-0.48 °C
O=C(NOC[C@H](O)CO)c1ccc(F)c(F)c1Nc1ccc(I)cc1F,1.23 °C,0.99 °C,0.49 °C,0.45 °C,0.5 °C,0.89 °C,0.66 °C,0.89 °C,0.22 °C,0.59 °C
Cc1[nH]c(/C=C2\C(=O)Nc3ccc(S(=O)(=O)Cc4c(Cl)cccc4Cl)cc32)c(C)c1C(=O)N1CCC[C@@H]1CN1CCCC1,1.92 °C,1.5 °C,0.36 °C,0.4 °C,0.57 °C,0.17 °C,3.39 °C,0.38 °C,-0.1 °C,0.18 °C
Cn1cc(-c2ccc3c(c2)CCN3C(=O)Cc2cccc(C(F)(F)F)c2)c2c(N)ncnc21,1.18 °C,3.93 °C,2.83 °C,-0.12 °C,0.47 °C,0.33 °C,0.17 °C,0.89 °C,-0.22 °C,2.35 °C
C[C@H](CN(C)C)Oc1nc(Nc2cc3cccc(Cl)c3cn2)cnc1C#N,0.28 °C,1.3 °C,0.44 °C,0.1 °C,0.9 °C,1.95 °C,0.03 °C,4.18 °C,0.08 °C,1.79 °C
"CN1CCN(c2ccc3nc(-c4c(N)c5c(F)cccc5[nH]c4=O)[nH]c3c2)CC1 [Dovitinib (TKI-258, CHIR-258)]",6.03 °C,2.05 °C,2.59 °C,-0.2 °C,0.79 °C,2.56 °C,2.01 °C,1.63 °C,0.56 °C,3.72 °C
C[C@@H]1COCCN1c1cc(C2([S@](C)(=N)=O)CC2)nc(-c2cc[nH]c3nccc2-3)n1,0.28 °C,0.13 °C,-0.04 °C,0.31 °C,-0.19 °C,-0.02 °C,-0.99 °C,-0.04 °C,-0.01 °C,-0.09 °C
COc1ccc(-c2nc(N3CCOCC3)c3sc(CN(C)c4ncc(C(=O)NO)cn4)cc3n2)cn1,0.62 °C,1.67 °C,0.67 °C,0.23 °C,0.42 °C,0.88 °C,0.28 °C,0.53 °C,0.43 °C,-0.17 °C
NC1(Cc2ccc(Cl)cc2)CCN(c2ncnc3[nH]ccc23)CC1,0.45 °C,0.58 °C,-0.03 °C,0.07 °C,1.34 °C,0.89 °C,0.46 °C,3.31 °C,0.45 °C,0.94 °C
Cc1ccc(C(=O)Nc2ccc(Oc3cc4cnn(C)c4cc3-c3cn[nH]c3)c(F)c2)c(=O)n1-c1ccc(F)cc1,0.22 °C,3.21 °C,0.37 °C,1.46 °C,3.24 °C,0.63 °C,0.72 °C,1.1 °C,0.84 °C,2.17 °C
